Bioassay records deposited in PubChem BioAssay by National Center for Advancing Translational Sciences (NCATS).
Only some compounds are listed: those with a hit (about 19% of all), similar ones and a draw of the others.
TDP1 inh = TDP1 (human) enzyme inhibition. AID 485290. Q9NUW8. hit rate 0.28% among 350,000. Potency, µM (series often up to 130 µM), for inactives: at the highest dose activity change, negative = inhibition, actives largely listed as inhibitors. recombinant TDP1, AlphaScreen DNA substrate cleavage; note: potency is the fitted concentration of half-maximal effect; % is set by controls: 0 for no effect and ±100 for the full control effect; nearly all actives have a fitted effect of over 40% in size
Target sequence (Q9NUW8 whole entry, looked up): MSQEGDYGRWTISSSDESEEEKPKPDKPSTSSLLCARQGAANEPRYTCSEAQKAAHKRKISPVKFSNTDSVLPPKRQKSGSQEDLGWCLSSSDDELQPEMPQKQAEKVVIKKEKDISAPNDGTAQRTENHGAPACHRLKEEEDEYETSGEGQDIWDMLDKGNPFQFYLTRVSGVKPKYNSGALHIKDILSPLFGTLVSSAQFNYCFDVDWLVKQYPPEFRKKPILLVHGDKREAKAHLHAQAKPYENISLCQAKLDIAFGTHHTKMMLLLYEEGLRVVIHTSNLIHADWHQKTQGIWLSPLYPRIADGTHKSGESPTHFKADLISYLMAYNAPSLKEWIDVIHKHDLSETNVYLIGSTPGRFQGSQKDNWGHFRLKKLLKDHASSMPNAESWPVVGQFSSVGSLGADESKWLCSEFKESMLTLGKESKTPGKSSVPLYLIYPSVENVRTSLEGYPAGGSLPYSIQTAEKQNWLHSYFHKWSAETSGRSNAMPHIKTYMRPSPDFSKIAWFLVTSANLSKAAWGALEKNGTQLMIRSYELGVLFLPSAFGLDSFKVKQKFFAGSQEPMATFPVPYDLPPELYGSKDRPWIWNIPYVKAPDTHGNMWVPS
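AlphaScreen read-out: signal falls as enzyme removes the 3' tyrosine-FITC from a 5'-biotinylated DNA oligo (15 nM, 5 min, RT). Enzyme was E. coli-made recombinant Tdp1 at 1 nM, exposed to compound for 15 min beforehand; beads 10 ug/ml, 10 min.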
IL1B secr inh = inflammasome signaling inhibition, IL-1 beta readout. THP-1 LPS/ATP IL-1B secretion, AlphaLISA, 16 h; hits give low values. activity change, % at 57.5 µM. hit rate 4.7% among 360,000. AID 743279; in the data active = activity change below about -50%; inconclusive = mostly about -30% to -49%; note: % is set by controls: 0 for no effect and ±100 for the full control effect
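THP-1 cells pretreated 1 hr with compounds (up to 57.5 uM final), then stimulated with LPS (250 ng/mL final) plus ATP (1.25 mM final); secreted IL-1B measured by AlphaLISA after 16 hr, decreased signal indicating inhibition.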
DT40 TDP1 no CPT = qHTS for Inhibitors of human tyrosyl-DNA phosphodiesterase 1 (TDP1): qHTS in cells in absence of CPT | Potency, µM (highest dose often 46.2 µM), for the others: at the highest dose activity change, negative = growth inhibition, actives largely listed as inhibitors | DT40 Tdp1-/- hTDP1 cells, no CPT, ATP luminescence, 48 h | AID 686978, 2013 | hit rate 15% among 420,000; note: potency is the fitted concentration of half-maximal effect; % is set by controls: 0 for no effect and ±100 for the full control effect; nearly all actives have a fitted effect of over 55% in size
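Chicken DT40 Tdp1-/- cells complemented with human TDP1, screened without camptothecin (DMSO vehicle only), 400 cells/well. Compounds pin-transferred, cells incubated at 37 °C for at least 48 hr. Growth read as ATP-dependent luminescence (CellTiter-Glo, 30 min at RT).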
TDP1 cell CPT = growth inhibition of DT40 Tdp1-/-;hTDP1 cells with camptothecin (screen for TDP1 inhibitors); Potency, µM (series often up to 46.2 µM), for the others: at the highest dose activity change, negative = growth inhibition, actives largely listed as inhibitors; hit rate 12% among 420,000; chicken DT40 Tdp1-/-;hTDP1 cells + 20 nM CPT, ATP luminescence, 48 h; AID 686979; note: potency is the fitted concentration of half-maximal effect; % is set by controls: 0 for no effect and ±100 for the full control effect; nearly all actives have a fitted effect of over 55% in size
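Cell growth measured by CellTiter-Glo luminescence after a minimum 48 h, 37 C compound exposure with 20 nM CPT in Tdp1-knockout DT40 cells stably expressing hTDP1, seeded 400/well; qHTS titration format.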
TGFb inhibitor = TGF-b pathway inhibition; Potency, µM (top dose mostly 46.1 µM), for inactives: top-dose activity, negative = inhibition, hits mostly inhibitors; HepG2 CAGA-GFP TGF-b/SMAD3 reporter, GFP fluorescence, 18 h; TGF-beta stimulated, 500 pg/mL final; hit rate 1.2% among 410,000; note: potency is the fitted concentration of half-maximal effect; % is set by controls: 0 for no effect and ±100 for the full control effect; nearly all actives have a fitted effect of over 65% in size
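First, reporter cells (HEPG2 CAGA-GFP) rested 2 h at 37 degrees C. Next, compounds were pinned in and TGF-beta added to 500 pg/mL final. After 18 h, GFP was imaged per cell and summed per well.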
HepG2 viability = kills HepG2 cells in TGF-b inhibitor counter-screen; hit rate 0.76% among 410,000; Potency, µM (titrated, usually from 46.1 µM), for inactives: at the top dose activity change, negative = cytotoxicity, actives largely listed as cytotoxic; HepG2 CAGA-GFP viability, ATP luminescence, 18 h; AID 588856; note: potency is the fitted concentration of half-maximal effect
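HepG2 CAGA-GFP cells (1000/well, DMEM with 1% FBS) received compound, then TGF-beta at 500 pg/mL final, and were incubated 18 hours at 37 degrees C. Viability was read by CellTiter-Glo luminescence. Media-only wells were set as complete cell-killing and DMSO as no toxicity.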
The depositor's hits bear a star; ? = inconclusive; . = no result given; ! = not active in a repeat; [ ] = remark or other dose. Unless noted, calls come from the whole dose curve; as a rule, active = well fitted curve in the direction sought with a large enough effect; inconclusive = small, poorly fitted or top-dose-only effect, or another doubt; inactive = no such curve, though single readings can be large; an effect the other way counts as inactive or inconclusive.

SMILES	TDP1 inh	IL1B secr inh	DT40 TDP1 no CPT	TDP1 cell CPT	TGFb inhibitor	HepG2 viability
CCOC(=O)[C@H]1[C@H]2COc3ccc(Cl)cc3[C@@H]2N2C(=O)CN(Cc3ccc(OC)cc3)C(=O)[C@@]12C	2%	-11	18µM*	?	-2%	-4%
COc1ccc(-c2nc(C#N)c(NCc3ccco3)o2)cc1	7%	-27	16µM*	?	-8%	-25%
O=S(=O)(Cc1ccccc1)Nc1ccc(F)cc1	.	-7	5%	4%	9%	2%
COc1ccc(NC(=O)c2oc3ccccc3c2NC(=O)c2ccco2)cc1	5%	.	18µM*	?	18%	-6%
COC(=O)C1CCN(Cc2ccc3c(c2)CN(C(=O)c2ccc(-n4cnnn4)cc2)CCO3)CC1	.	.	-7%	0%[9.04 µM]	.	.
COc1ccc(Cl)cc1NC(=O)Cn1c(=O)oc2cc(S(=O)(=O)N3CCCCCC3)ccc21	5%	.	16µM*	?	0%	7%
CCn1nnc2cc(C(=O)Nc3cccc(Cl)c3C)ccc21	0%	.	16µM*	?	0%	-2%
O=C1NC[C@H](c2ccccc2)OC(=O)[C@H](Cc2ccc(F)cc2)C/C=C\C[C@H]1CC(=O)N(CCO)Cc1ccccc1	2%	-60*	8.2µM*	10µM*	?	-28%
COc1ccc(C(=O)c2cn(CC(=O)Nc3ccc4c(c3)OCO4)c3ccc(OC)cc3c2=O)cc1	6%	.	?	?	-5%	-6%
O=C1NC(=NCc2ccccc2)NC1(c1ccccc1)c1ccccc1	.	-19	-3%	16%	2%	5%
CCC(CC)Nc1ccc(C(CC(N)=O)NC(=O)c2ccccc2)cc1[N+](=O)[O-] (centres undefined)	.	-2	15µM*	16µM*	-4%	-16%
Cc1ccccc1COC(=O)c1ccc(-c2nnn(Cc3ccccc3F)n2)cc1	1%	.	1%	-28%	15%	4%
CC(C)c1nc2ccc(C(=O)Nc3ccccc3F)cc2o1	1%	.	5.8µM*	7.3µM*	-21%	-34%
COc1cccc(-c2nc(CS(=O)(=O)CC(=O)Nc3ccccc3Br)c(C)o2)c1	3%	-8	?	-29%	-20%	-25%
CC(=O)N1c2ccc(S(=O)(=O)NCC3CCC(C(=O)Nc4cccc(C)c4C)CC3)cc2CC1C (centres undefined)	-5%	.	21µM*	?	?	-29%
O=C(COC(=O)CNC(=O)c1ccc(Cl)c([N+](=O)[O-])c1)NC(=O)c1ccccc1	1%	3	8%	-14%	2%	3%
CCOC(=O)C1CCN(S(=O)(=O)c2ccc(OCC(=O)OC)cc2)CC1	0%	-53*	1%	-7%	0%	-6%
Cc1cc2oc(=O)sc2cc1NS(=O)(=O)c1cccc2cccnc12	10%	-69*	-27%	?	-2%	5%
Cc1cc(NC(=O)C2CCCCC2)nc2c1c(=O)oc1ccccc12	-3%	-3	?	?	-20%	-26%
O=C(c1cccc(-c2nnc(-c3ccccc3)o2)c1)N1CCCCCC1	4%	-14	14µM*	?	5%	-15%
COc1ccc(C=CC(=O)c2ccc3cc(OC)c(OC)cc3c2)cc1OC	.	-98*	5.8µM*	?	?	-74%
Cc1cc(C)c2c(c1)c(C)cc1nnc(SCC(=O)c3ccc(F)cc3)n12	-9%	.	?	?	-26%	-3%
CCOc1ccc(S(=O)(=O)N2CCN(c3nc(-c4ccccc4)nc4ccccc34)CC2)cc1OCC	0%	.	?	?	-11%	-12%
COc1ccc(CNc2nc3c(-c4ccccc4)nnn3c3ccccc23)cc1	1%	.	?	?	-23%	7%
CCOc1ccc(C(=O)NNC(=O)CN2C(=O)NC3(CCCC3)C2=O)cc1	-1%	22	6%	-4%	-4%	5%
SMILES	TDP1 inh	IL1B secr inh	DT40 TDP1 no CPT	TDP1 cell CPT	TGFb inhibitor	HepG2 viability
O=[N+]([O-])c1ccc(O)c(/C=N/Nc2ccccc2Cl)c1	3%	-53*	?	?	-24%	-8%
CC(C)(C)[C@H]1COC(=O)[C@@H](Cc2ccc(F)cc2)C/C=C\C[C@@H](CC(=O)N[C@H](CO)Cc2ccccc2)C(=O)N1	0%	-11	?	?	?	-14%
C#CCOCCOCCOCCNc1nc(N2CCOCC2)nc(N2CCN(C(=O)CCCCCCCCCCNC(=O)[C@H](CO)n3cc(CCCSC)nn3)CC2)n1	6%	-14	?	23µM*	?	-20%
CCN1C(=O)CC(SC2CC(=O)N(CC)C2=O)C1=O (centres undefined)	.	-2	8.2µM*	3.7µM*	2%	-4%
CCCNC(=O)C(=O)NCC(c1ccc2c(c1)OCO2)N1CCN(c2ccc(F)cc2)CC1 (centres undefined)	7%	16	?	?	-6%	20%
Cc1cc(=O)oc2cc(OCc3ccc(C(=O)OCC(=O)NC4CCS(=O)(=O)C4)cc3)ccc12 (centres undefined)	8.9µM*	3	?	-12%	-19%	5%
C[C@H](NC(=O)CNC(=O)[C@@H](NC(=O)[C@H](Cc1ccccc1)NC(=O)CNC(=O)CNC(=O)[C@@H](N)Cc1ccccc1)[C@@H](C)O)C(=O)N[C@@H](CCCN=C(N)N)C(=O)N[C@@H](CCCCN)C(=O)N[C@@H](CO)C(=O)N[C@@H](C)C(=O)N[C@@H](CCCN=C(N)N)C(=O)N[C@H](CN)CCCCN	7%	.	-1%[4.12 µM]	-4%[4.12 µM]	.	.
CCCCN(CC)CCNC(=O)c1cc2c(-c3ccc(Cl)cc3)nn(C)c2s1	0%	-97*	?	?	?	20µM*!
O=P(Nc1ccccc1)(Nc1ccccc1)c1ccccc1	.	-5	-3%	2%	-1%	-4%
Cc1ccc(Nc2nnc(-c3ccc(N4CCOCC4)c([N+](=O)[O-])c3)c3ccccc23)cc1	11%	0	10µM*	12µM*	-24%	1%
OCC1(CCOc2ccccc2)CCN(Cc2ccc(OC(F)F)cc2)CC1	3%	-91*	?	0%	-20%	-34%
C(=N\Nc1nc(N2CCCC2)nc(N2CCCC2)n1)/c1ccccc1OCc1ccccc1	5%	?	?	?	4%	2%
COCCNC(=O)C1(C(F)(F)F)C/C(=C\Cc2ccccc2)CCCO1 (centres undefined)	9%	.	.	.	1%	-8%
COc1cccc(-c2cc(C(=O)Nc3cc(OC)c(OC)c(OC)c3)no2)c1	2%	-26	9.2µM*	12µM*	2%	-21%
O=C(OCc1cc(=O)n2cc(Br)ccc2n1)c1ccc(Cl)c(S(=O)(=O)NCc2ccccc2)c1	3%	24	?	?	0%	5%
COc1cccc(C2=NOC(C(=O)NCc3cccnc3)C2)c1 (centres undefined)	.	51	?	-18%	-10%	-1%
C=C1C(=O)O[C@@H]2[C@H]3O[C@]3(C)CCC=C(C)CC[C@@H]12	10%[56.1 µM]	.	2.1µM*	3µM*	.	.
CO[C@H]1COC(=O)[C@H]2CCCN2C(=O)C/C=C\[C@@H](C)[C@H](OC)COC(=O)C/C=C\[C@@H]1C	7%[21 µM]	.	.	.	.	.
CC(C)n1c(SCC(=O)N2c3ccccc3Sc3ccccc32)nc2c1c(=O)n(C)c(=O)n2C	1%	-28	16µM*	21µM*	0%	-1%
